HIF-2a block – inhibitors of HIF-2a. 786-0 RCC cells HIF-2a reporter, luciferase luminescence, overnight. inhibition, % at 18.8 µM. 360,000 tested, 0.72% active;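 active = inhibition of the luminescence signal of 40% or more relative to plate controls, in a single-dose primary screen at 18.75 µM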
CHOP inhibitor – blocks CHOP induction under ER stress; CHO-K1 CHOP-promoter luciferase, tunicamycin-induced, 15-18 h; inhibition, % at 10 µM; 220,000 tested, 3.8% active;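 active = compounds that reduced the stress-induced luciferase reporter signal by more than about 70% of percent inhibition, limit read from the data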
Peg3 prom inh – Peg3 promoter activity inhibition; inhibition, % at 20 µM; HeLa PEG-Prom luciferase reporter, luminescence, overnight; AID 588405; 360,000 tested, 1.7% active;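 active = inhibition of at least 50% at 20 µM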
CF NFkB block – blocks PAF-induced NF-kB reporter in cystic fibrosis cells; 360,000 tested, 0.86% active; KKLEB NF-kB-GFP reporter, GFP fluorescence overnight; inhibition, % at 5 µM; AID 588850;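 active = at least 50% inhibition at 5 µM, scaled per plate between neutral and stimulator controls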;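 also: PAF is a Pseudomonas aeruginosa culture filtrate used as stimulus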
KKLEB cytotox – counter-screen for CF NF-kB inhibitors: cytotoxicity; 360,000 tested, 0.36% active; AID 602141; KKLEB CF airway cells viability, ATPlite luminescence, overnight; hits give low values; cells stimulated with P. aeruginosa culture filtrate; activity change (cytotoxicity), % at 5 µM;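 active = corrected activity change at or below -50% at 5 µM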
TRPM1 prom inh – reduces MITF-dependent TRPM1 promoter luciferase signal; inhibition, % at 12.5 µM; 330,000 tested, 0.83% active; SK-MEL-5 TRPM1 promoter luciferase, 24 h;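 active = mean inhibition across replicates of 60% or more, whatever share of single replicates reaches that level; inconclusive = some that reach 60%, reason not given; inactive = mean inhibition across replicates below 60%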
A number is an active result; i = inactive; ? = inconclusive; nt = no result shown. Rows were chosen to be rich in hits. Some 4.3% of all compounds tested hit in one or more screens of this group.

SMILES	HIF-2a block	CHOP inhibitor	Peg3 prom inh	CF NFkB block	KKLEB cytotox	TRPM1 prom inh
O=c1[nH]c(C2CCN(S(=O)(=O)c3ccccc3F)CC2)nc2c1nnn2Cc1ccc2c(c1)OCCO2	i	nt	60	i	i	i
Cc1ccccc1Cn1c(C(=O)OC(C)C)cc2c1ccn2C	i	i	i	i	i	i
Cc1ccc(-c2csc3ncn(-n4c(C)ccc4C)c(=O)c23)o1	i	79	i	i	i	i
CCC(=O)Oc1ccc(C(=O)Nc2ccc3c(c2)C(=O)N(C2CCCCC2)C3=O)cc1	i	70.7	i	i	i	i
COc1ccc(-c2cc(NC=O)c3ncc(-c4ccc(C(C)=O)cc4)n3c2)cn1	i	nt	57	i	i	nt
Cc1ccc(Nc2nc(C3CC3)cs2)cc1	nt	i	nt	nt	nt	nt
COc1ccccc1CNc1nc(NCCOc2ccccc2Cl)c2sccc2n1	i	nt	60	i	i	nt
Cc1cc2nc(C)n(CCCNC(=O)Nc3cccc4ccccc34)c2cc1C	i	75	i	i	i	i
O=C(Nc1ccc(Cl)cc1)Nc1nnc(CSCc2ccccc2Cl)s1	i	i	i	i	i	i
CCN1/C(=C/c2ccc3cc(C)ccc3[n+]2CC)Sc2cc(C)c(C)cc21	i	i	52	i	i	69
O=C(NCC(c1ccco1)N1CCCC1)c1cc(S(=O)(=O)N2CCOCC2)ccc1Cl (configuration not stated)	i	nt	i	i	i	i
COc1ccc(Br)cc1CSC(=N)N	i	i	i	i	i	i
COc1cc(C(=O)NCC(c2ccco2)N2CCCC2)ccc1OCc1ccc(Cl)cc1Cl (configuration not stated)	i	nt	56.0	i	i	nt
COc1ccc(-c2csc(N3CCN(c4cc(C)nc5ccccc45)CC3)n2)cc1OC	i	i	100	i	i	73
O=C(c1cc(COc2ccc(F)c(F)c2)on1)N1CCN(C2CCCCC2)C(=O)C1	i	nt	i	i	i	i
CCOc1ccc2nc(SCC(=O)c3ccccc3)sc2c1	i	94	i	i	i	i
O=c1cc(N2CCCCC2)c(-c2ccccc2)nn1Cc1ccc(Cl)cc1	i	71	i	i	i	i
COc1ccc(/C=C/CN2CCC(C(=O)NC(c3ccc(F)cc3)c3ccc4ccccc4n3)CC2)cc1 (configuration not stated)	i	nt	102.0	i	i	nt
CC(C)c1ccc(NC(=O)Nc2nc(C(N)c3ccccc3Cl)cs2)cc1 (configuration not stated)	i	nt	88	i	i	nt
COc1ccccc1/C=N/NC(=O)C(=O)Nc1ccccc1OC(F)(F)C(F)F	i	i	i	i	i	i
CCCCCCc1cc2cc(C(=O)NCc3ccccc3)c(=N)oc2cc1O	i	i	i	i	i	i
Cc1cccc(N2CCN(S(=O)(=O)c3cccc4nonc34)CC2)c1C	i	72.8	i	i	i	i
CCOc1ccc(-n2c(N)c(-c3nc4ccccc4[nH]3)sc2=S)cc1	i	81	i	i	i	i
CC(C)(C)c1nc2ccccc2c2nnc(SCC(=O)Nc3nccs3)n12	i	78.0	i	i	i	i
O=C(OCc1nnc(-c2ccccc2)o1)C1CC(=O)N(Cc2ccco2)C1 (configuration not stated)	i	i	i	i	i	i
SMILES	HIF-2a block	CHOP inhibitor	Peg3 prom inh	CF NFkB block	KKLEB cytotox	TRPM1 prom inh
COc1ccc(C/C(N)=N/OC(=O)c2ccc(Cl)cc2)cc1	i	i	i	i	i	i
COc1ccc(-c2cnc3c(NC=O)cc(-c4cc(OC)c(OC)c(OC)c4)cn23)cc1OC	i	nt	65	i	i	nt
Cc1cccc(C)c1OCc1nnc(SCC(=O)Nc2nccs2)n1-c1ccccc1	i	i	i	i	i	i
COc1ccc(C2CC(c3cccs3)=NN2C(=O)CSc2nc3c(cnn3-c3ccccc3)c(=O)[nH]2)cc1 (configuration not stated)	i	76	i	i	i	i
COc1ccc(CCN2CNc3c(c(=O)n(C)c(=O)n3C)C2)cc1	i	i	i	i	i	i
CC(C1CC1)N(Cc1ccccc1)C(=S)Nc1cccc(C(F)(F)F)c1 (configuration not stated)	i	75.2	i	i	i	i
COc1ccc(NC(=O)Nc2nnc(-c3cccs3)s2)cc1	i	88	i	i	i	i
O=C(NC1CC1)c1sc2cc(Cl)ccc2c1Cl	i	nt	i	i	i	i
Cc1cc(C)cc(NC(=S)NCCSc2ccc(Cl)cc2)c1	i	88	i	i	i	i
COc1ccc(-c2nc(-c3ccc(NC(=O)c4ccncc4)cc3)no2)cc1OC	i	72	99	i	i	nt
O=c1cc(N2CCCCC2)c(-c2ccccc2)nn1Cc1c(Cl)cccc1Cl	i	i	i	i	i	i
Clc1ccc2c(c1)C(N1CCNCC1)Cc1ccccc1S2 (configuration not stated)	i	79	104	i	i	94
Cc1noc(C)c1C(=O)OCC(=O)NC(=O)NC12CC3CC(CC(C3)C1)C2	i	81	i	i	i	i
CC(C)(c1ccccc1)c1ccc(OCCCN2CCNCC2)cc1	i	i	79	i	i	i
Cc1nn2cc(-c3ncc(C(F)(F)F)cc3Cl)cnc2c1Br	i	74	i	i	i	i
O=C(/C=C/c1ccccc1)NC(=S)Nc1ccc(N2CCOCC2)c(Cl)c1	i	i	i	i	i	i
COc1ccc(S(=O)(=O)N2CCOCC2)cc1NC(=O)c1ccc(OC(F)F)cc1	i	nt	i	i	i	i
Cc1[nH]c2ccccc2c1CN1CCN(c2ccccn2)CC1	i	i	i	i	i	i
Cc1ccc2c(c1)sc(-c1ccc(N(C)C)cc1)[n+]2C	i	nt	i	i	i	62
CCOc1cc(/C=N/NC(=O)C(O)(c2ccccc2)c2ccccc2)ccc1OC(=O)c1ccco1	i	nt	i	i	i	i
CCOC(=O)Cc1cc(-c2ccc(OC)cc2)nc2ccc3ccccc3c12	i	i	i	i	i	i
CC(C)c1ccc(CNc2nc(NCC3CC3)nc3ccsc23)cc1	i	nt	54	i	i	nt
COc1ccc(-n2c(SCC(=O)Nc3sc4c(c3C#N)CCCC4)nnc2-c2ccccc2OC)cc1	i	i	i	i	i	i
COc1cc(CNCc2ccc(OC)c(OC)c2OC)cc(OC)c1	i	i	71.5	i	i	i
COc1cc2c(cc1NC(=O)CSc1nc3ccccc3[nH]1)oc1ccccc12	i	95	i	i	i	i
COc1cc2c(cc1NC(=O)CSc1nc3cc(Cl)ccc3s1)oc1ccccc12	i	i	i	i	-60	i
C/C(=N\NC(=O)COc1ccc(C(C)(C)C)cc1)c1ccc(-n2ccnc2)cc1	i	95	i	i	i	i
Cc1ccc(Nc2nc(Nc3ccc(C)cc3)nc(SC3=NCCS3)n2)cc1	i	90	i	i	i	i
CC[N+](C)(C)CC/C=C1/c2ccccc2Sc2ccc(Cl)cc21	i	i	i	i	i	nt
